According to PubChem BioAssay (EPA / NIEHS):
Where “and” joins values, the source holds several entries; their conditions need not be identical. Equal values may be shown once. The source holds several records for some structures; these can differ, active in one and inactive in another. Calls of active or inactive are those of the source. The calls were made as follows: active = hit-call score of the fitted dose curve at least 0.9, where 1 is the maximum; inactive = score below 0.9.

Each molecule was assayed on TIMP metallopeptidase inhibitor 1 (TIMP1), TIMP1 (gene 7076) (assay: BSK_MyoF_TIMP1: BioMAP Diversity Plus: MyoF Assay for TIMP metallopeptidase inhibitor 1 (TIMP1) Biomarker Activity (AID 2284269)). Conditions: primary human lung fibroblasts.
Description: BSK_MyoF is a cell-based, multiplexed-readout assay that uses lung fibroblasts, […], with measurements taken at 24 hours after chemical dosing in a microplate: 96-well plate.BSK_MyoF_TIMP1 is an assay component measured in the BSK_MyoF assay. It measures TIMP-1 antibody related to regulation of gene expression using ELISA technology.Data from the assay component BSK_MyoF_TIMP1 was analyzed at the endpoint, BSK_MyoF_TIMP1, in the positive analysis fitting direction relative to DMSO as the negative control and baseline of activity. Using a type of binding reporter, gain or loss-of-signal activity can be used to understand protein changes. To generalize the intended target to other relatable targets, this assay endpoint is annotated to the 'protease' intended target family, where the subfamily is 'matrix metalloproteinase'.
The levels of cell surface (or secreted, indicated by the prefix "s") biomarker endpoints were measured by ELISA. Overt cytotoxicity to cells in confluent adherent cultures (all systems other than the BT system) was assessed by measuring total protein levels using sulforhodamine B (SRB) staining in parallel cultures at the time of biomarker measurements, indicated as SRB endpoints. For proliferation assays for adherent cell types, individual cell types are cultured at sub-confluence and relative cell numbers quantified by SRB staining at time points optimized for each system (48 h: 3C and CASM3C systems; 72 h: BT and HDF3CGF systems; 96 h: SAg system). SRB was performed by staining cells with 0.1% SRB after fixation with 10% TCA and reading wells at 560 nm.Viability and proliferation of PBMC (T cells) was quantified by Alamar Blue reduction for the SAg and BT systems. For PBMC viability (referred to as PBMC Cytotoxicity within the assay endpoint names), cells were plated (75,000/well in a 96-well plate) and then chemical samples added for 1 h before addition of activators, SEB and TSST-1 (20 ng/mL final concentration each). Cells were incubated for 90 h. Then, Alamar Blue (20 uL/well) (Invitrogen, Cat DAL1100) was added for 6 h, and the plates were read with a fluorescence microplate reader at 546/580 nm (excitation/emission). For PBMC proliferation, cells were plated and activated as above but incubated for only 16 h prior to addition of Alamar Blue. Plates were read after 6 h.

Structure (SMILES) | outcome | AC50
O=S(=O)(F)C(F)(F)C(F)(F)C(F)(F)C(F)(F)C(F)(F)C(F)(F)C(F)(F)C(F)(F)F | inactive | 
ClC(Cl)=C(c1ccc(Cl)cc1)c1ccccc1Cl |  | 5.76 µM (active)
C=CC(=O)OCC(F)(F)C(F)F | inactive | 47.6 µM (active)
CCCCOCCOP(=O)(OCCOCCCC)OCCOCCCC | inactive | 
CC(C)Nc1ccc(Nc2ccccc2)cc1 |  | 20 µM (active)
N#Cc1c(-c2ccc(Cl)cc2)[nH]c(C(F)(F)F)c1Br |  | 20 µM (active)
OCC(F)(F)OC(F)(F)C(F)(F)OC(F)(F)CO | inactive | 
OCC(F)(F)OC(F)(F)C(F)(F)OC(F)(F)C(F)(F)OC(F)(F)F |  | 22.3 µM (active) and 27.8 µM (active)
O=C(O)C(F)(OC(F)(F)C(F)(F)C(F)(F)F)C(F)(F)F (centres undefined) | inactive | 
FC(F)(F)C(F)(C(F)(F)F)C(F)(F)C(F)(F)CC1CO1 (centres undefined) | inactive | 
COP(N)(=S)OC | inactive | 
CCOP(=S)(OCC)SCS(=O)(=O)CC | inactive | 
O=P(OCC(Br)CBr)(OCC(Br)CBr)OCC(Br)CBr (centres undefined) | inactive | 
C=CC(=O)OCC(CC)(COC(=O)C=C)COC(=O)C=C |  | 9.61 µM (active)
OCC(F)(F)OC(F)(F)C(F)(F)OC(F)(F)C(F)(F)OC(F)(F)CO | inactive | 
N#Cc1cc([N+](=O)[O-])ccc1N | inactive | 
O=C(O)C=CC(F)(C(F)(F)F)C(F)(F)F | inactive | 
Nc1ccc([N+](=O)[O-])cc1Cl | inactive | 
CC(Cl)CN(C)C (centres undefined) | inactive | 

Structure (SMILES) | outcome | AC50
COP(=O)(O)OC | inactive | 
CCCCC(CC)COP(=O)(Oc1ccccc1)Oc1ccccc1 (centres undefined) |  | 6.48 µM (active)
O=C(O)C(F)(F)OC(F)(F)C(F)(F)OC(F)(F)F | inactive | 
CCOP(=S)(OCC)SCSc1ccc(Cl)cc1 | inactive | 
CC(C)(C)c1ccccc1OP(=O)(Oc1ccccc1)Oc1ccccc1 |  | 26.8 µM (active)
c1ccc2c(c1)sc1ccccc12 | inactive | 
NC(=O)C(F)(F)C(F)(F)F | inactive | 
Cc1c([N+](=O)[O-])cc2c(c1[N+](=O)[O-])C(C)(C)CC2(C)C | inactive | 
O=C(O)C(F)(F)OC(F)(F)C(F)(F)OC(F)(F)C(=O)O | inactive | 
COC(=O)C(F)(F)C(F)(F)OC(F)(C(F)(F)F)C(F)(F)OC(F)=C(F)F (centres undefined) | inactive | 
O=C(O)C(F)(F)C(F)(F)C(=O)O | inactive | 
CCOP(=S)(OCC)SCn1nnc2ccccc2c1=O | inactive | 
O=c1ssc(Cl)c1Cl |  | 7.43 µM (active)
O=S1(=O)OCC2C(CO1)C1(Cl)C(Cl)=C(Cl)C2(Cl)C1(Cl)Cl (centres undefined) | inactive | 
CC(O)C(F)(F)C(F)(F)F (centres undefined) | inactive | 
CCOP(=S)(S)OCC | inactive | 
CCCCC(CC)COC(=O)c1c(Br)c(Br)c(Br)c(Br)c1C(=O)OCC(CC)CCCC (centres undefined) | inactive | 
CCOP(=S)(NC(C)C)Oc1ccccc1C(=O)OC(C)C (centres undefined) | inactive | 
Cc1ccc2c(c1N)C(=O)c1ccccc1C2=O | inactive | 
